In the library only some 2.4% were active in any assay of this set; here they are far more common.
Cruzain inh Det = cruzain (T. cruzi) inhibition with detergent. purified cruzain, Z-FR-AMC fluorescence, 0.01% Triton. Potency, µM, actives largely listed as inhibitors. hit rate 0.43% among 200,000. AID 1478; further: nearly all actives have a fitted effect of over 40% in size
Target sequence (P25779 123-467 limits assumed): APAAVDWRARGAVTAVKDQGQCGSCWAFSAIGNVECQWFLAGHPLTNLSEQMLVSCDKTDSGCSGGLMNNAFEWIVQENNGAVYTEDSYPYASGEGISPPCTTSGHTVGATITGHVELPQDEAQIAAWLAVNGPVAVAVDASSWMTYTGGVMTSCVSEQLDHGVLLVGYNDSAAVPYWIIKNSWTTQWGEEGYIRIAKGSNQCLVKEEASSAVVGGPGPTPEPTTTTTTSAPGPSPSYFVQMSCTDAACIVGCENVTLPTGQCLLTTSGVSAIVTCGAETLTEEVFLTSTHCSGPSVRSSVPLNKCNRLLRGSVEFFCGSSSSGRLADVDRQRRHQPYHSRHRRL
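Detergent-containing run (0.01% Triton X-100) in acetate buffer pH 5.5 with 5 mM DTT: enzyme at 1.5 nM final, 15 min compound preincubation at room temperature, then 2 uM Z-FR-AMC substrate. Activity taken as 60 s fluorescence increase at 360/450 nm.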
Cruzain noTriton = blocks cruzain activity in detergent-free assay; P25779; purified cruzain, Z-FR-AMC fluorescence, no detergent; Potency, µM, most hits filed as inhibitors; hit rate 2.3% among 200,000; AID 1476; further: nearly all actives have a fitted effect of over 40% in size
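Detergent-free condition (0.00005% Triton X-100) in acetate buffer pH 5.5 with DTT. 1.5 nM enzyme and compound were pre-mixed 15 min, then 2 uM Z-FR-AMC substrate added; reaction progress from fluorescence change between first and third reads (60 s).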
Hits are given with their value; ! = a repeat was not active. The call rests on the fitted dose curve; in most records, active means well fitted curve in the direction sought with a large enough effect; inconclusive means small, poorly fitted or top-dose-only effect, or another doubt; inactive means no such curve, though single readings can be large; an effect the other way counts as inactive or inconclusive.

For CCC(C)n1c(O)c(C=Nc2cccc(C(F)(F)F)c2)c(=O)[nH]c1=S (stereo not given) the results were Cruzain inh Det inactive and Cruzain noTriton inactive.
`Cc1cccc(OCCn2cc(/C=N/NC(=O)c3ccncc3)c3ccccc32)c1` gave Cruzain inh Det inactive and Cruzain noTriton inconclusive.
For Cc1ccc(-c2ccc(C(=O)Nc3ccccc3)o2)c2ccccc12 the results were Cruzain inh Det inactive and Cruzain noTriton inconclusive.
Screening Cc1cccc(NC(=S)NC(NC(=O)c2ccco2)C(Cl)(Cl)Cl)c1 (stereo not given) returned Cruzain inh Det 3.16µM and Cruzain noTriton inactive.
`Cc1noc(C)c1-c1nc(Nc2ccc(F)cc2)c2ccccc2n1` gave Cruzain inh Det inactive and Cruzain noTriton inconclusive.
`Brc1cc2c(cc1C1Nc3ccccc3C3C=CCC31)OCO2` (stereo not given) gave Cruzain inh Det inactive and Cruzain noTriton inconclusive.
Screening CC(C)Cc1ccc(S(=O)(=O)N2CCN(Cc3noc(CCC(=O)N4CCCCC4)n3)CC2)cc1 returned Cruzain inh Det inactive and Cruzain noTriton inconclusive.
For Cc1ccc2nc(-c3ccc(NC(=O)COC(=O)c4ccc([N+](=O)[O-])o4)cc3)sc2c1 the results were Cruzain inh Det inactive and Cruzain noTriton 16µM.
`COc1ccc(NC(=S)NNc2ccc([N+](=O)[O-])cc2S(=O)(=O)Nc2ccc(C)cc2C)cc1` gave Cruzain inh Det inactive and Cruzain noTriton 25µM.
`Fc1ccccc1COc1ccc(/C=N/NC(=S)NCc2ccccc2)cc1` gave Cruzain inh Det inactive and Cruzain noTriton 6.3µM.
For CC1=NN(c2ccccc2)C(=O)C1C(=O)c1ccc(Cl)cc1 (stereo not given) the results were Cruzain inh Det inactive and Cruzain noTriton inactive.
Cc1cnn(C(=S)NCCc2ccccc2)c1 was read as Cruzain inh Det 16µM and Cruzain noTriton 13µM.
`CCCCC(=O)Nc1cccc(NC(=O)C(C)C)c1` gave Cruzain inh Det inactive and Cruzain noTriton inactive.
`O=C(Cc1c(F)cccc1Cl)Nc1ccon1` gave Cruzain inh Det inactive and Cruzain noTriton inactive.
`Cc1ccc(NC(=O)CSc2ccc(-c3ccccn3)nn2)cc1F` gave Cruzain inh Det inactive and Cruzain noTriton inactive.
For CC(=O)Nc1ccc(NC(=O)c2ccc3c(c2)NC(=O)c2ccccc2S3)cc1 the results were Cruzain inh Det inactive and Cruzain noTriton inactive.
COc1ccc(/C=C2\SC(=NCc3ccccc3)NC2=O)cc1 was read as Cruzain inh Det inactive and Cruzain noTriton inactive.
`COc1cc([C@H]2c3[nH]c4ccccc4c3C[C@H]3C(=O)N4[C@@H](c5cc(OC)c(OC)c(OC)c5)c5[nH]c6ccccc6c5C[C@H]4C(=O)N23)cc(OC)c1OC` gave Cruzain inh Det inactive and Cruzain noTriton inactive.
Screening CCOc1ccc(C(=O)Nc2cccc(NC(=O)c3ccco3)c2)cc1Cl returned Cruzain inh Det inactive and Cruzain noTriton inactive.
Screening CCOC(=O)c1ccc(NC(=O)C2(S(=O)(=O)c3ccc(Cl)cc3)CC2)cc1 returned Cruzain inh Det inactive and Cruzain noTriton inactive.
For CSc1nncc(/C(C)=N\Nc2cccc(C)c2)n1 the results were Cruzain inh Det inactive and Cruzain noTriton 13µM.
`C=CCn1c(SCC(=O)OCC)nc2cc(C(=O)NCc3ccco3)ccc2c1=O` gave Cruzain inh Det inactive and Cruzain noTriton inactive.
For CC1Oc2ccccc2C=C1/C=C1/SC(N2CCOCC2)=NC1=O (stereo not given) the results were Cruzain inh Det inactive and Cruzain noTriton inactive.
Screening c1ccc2[nH]c(CSc3nc4ccccc4s3)nc2c1 returned Cruzain inh Det inconclusive and Cruzain noTriton 16µM.
Cc1ccc(C(=O)NN2C(=O)/C(=C/c3cccn3C)SC2=S)cc1 was read as Cruzain inh Det inactive and Cruzain noTriton inconclusive.
`Clc1ccc(CN2CCCN(Cc3ccc(Cl)cc3)C2c2cc3ccccc3c3ccccc23)cc1` gave Cruzain inh Det inactive and Cruzain noTriton inactive.
CCCC(C)C(=O)Nc1nc(C)c(-c2csc(Nc3cc(OC)ccc3OC)n2)s1 (stereo not given) was read as Cruzain inh Det inactive and Cruzain noTriton inconclusive.
For Cc1cccc(C)c1NC(=O)COc1ccc2c(C)c(Cc3ccccc3)c(=O)oc2c1C the results were Cruzain inh Det inactive and Cruzain noTriton 12.6µM.
CC(C)NC(=S)Nc1ccc(Oc2ccccc2)cc1 was read as Cruzain inh Det inactive and Cruzain noTriton inactive.
For Cc1cccc(OCCN2CSC(=S)N(C)C2)c1 the results were Cruzain inh Det inactive and Cruzain noTriton inactive.
`Cc1ccc(S(=O)(=O)N2CCN(CC(=O)NC3CCCc4ccccc43)CC2)cc1C` (stereo not given) gave Cruzain inh Det inactive and Cruzain noTriton inconclusive.
Screening Cc1ccc(NCc2cccn2-c2nnc(N3CCC(C(=O)NCc4ccc(OC(C)C)cc4)CC3)s2)cc1 returned Cruzain inh Det inactive and Cruzain noTriton inactive.
`COc1ccc(NC(=S)NC2CCCCCC2)c(OC)c1` gave Cruzain inh Det inactive and Cruzain noTriton inactive.
For Cc1ccc(CN(Cc2ccco2)C(=O)c2oc3ccc(C)cc3c2C)cc1 the results were Cruzain inh Det inactive and Cruzain noTriton inconclusive.
For CC1(C)Cc2c(C#N)c(N3CCN(C(=O)c4ccco4)CC3)nc(Cc3ccccc3)c2CO1 the results were Cruzain inh Det inactive and Cruzain noTriton inactive.
Fc1ccc(-c2noc3ncnc(NCC4CCN(Cc5ccc(Cl)cc5)CC4)c23)cc1 was read as Cruzain inh Det inactive and Cruzain noTriton inactive.
Screening NC(=O)c1cc(-c2ccccc2)nc(Oc2ccccc2)n1 returned Cruzain inh Det inactive and Cruzain noTriton inactive.
Cc1ccc(C)c(NC(=O)Cn2c(=O)n(Cc3ccc4c(c3)OCO4)c(=O)c3ccc(C(=O)NC4CCCCC4)cc32)c1 was read as Cruzain inh Det inactive and Cruzain noTriton inactive.
`Cc1ccc(C)c2[nH]c(=O)c(CN(CCN3CCCC3)C(=O)Nc3cccc(Cl)c3)cc12` gave Cruzain inh Det inactive and Cruzain noTriton 25µM.
Clc1ccc(-c2nnc(SCc3ccon3)o2)c(Cl)c1 was read as Cruzain inh Det inactive and Cruzain noTriton inactive.
`CN(C)c1ccc(N=Cc2nc(-c3ccccc3)oc2OC(=O)c2cccc(Cl)c2)cc1` gave Cruzain inh Det inactive and Cruzain noTriton 20µM.
For O=C(COC(=O)C12CC3CC(CC(C3)C1)C2)Nc1ccc([N+](=O)[O-])cc1Br the results were Cruzain inh Det inactive and Cruzain noTriton inactive.
For COc1ccc(C(=O)Nc2ccc(N3CCCC3)cc2)cc1 the results were Cruzain inh Det inconclusive and Cruzain noTriton 10µM.
For Cc1ccc(N=Cc2c(O)n(-c3ccc4c(c3)OCO4)c(=O)c3ccccc23)cc1 the results were Cruzain inh Det inactive and Cruzain noTriton 3.2µM.
`COc1ccccc1NS(=O)(=O)c1cc(NC(=O)c2cccs2)ccc1N1CCCCC1` gave Cruzain inh Det inactive and Cruzain noTriton 10µM.
COc1ccc2c(c1)C(c1ccc(C)cc1)CC(=O)O2 (stereo not given) was read as Cruzain inh Det inactive and Cruzain noTriton inactive.
CCCCOc1ccc(C(=O)Nc2ccncc2)cc1 was read as Cruzain inh Det inactive and Cruzain noTriton inactive.

Assay outcomes as filed in PubChem.
